Reference: PubChem BioAssay (Tox21)
Inconclusive results are not listed. Active and inactive are the calls of the source. Unless noted, calls come from the whole dose curve; as a rule, active = well fitted curve in the direction sought with a large enough effect in the repeat runs; inconclusive = weak or mixed curves; inactive = no such curve, though single readings can be large; an effect the other way counts as inactive or inconclusive.

Columns and labels:
[1] = qHTS assay for small molecule agonists of the p53 signaling pathway (AID 651631; calls by dose curve; note: nearly all actives have a fitted effect of over 15% in size)
How it was run: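 Stably transfected HCT-116 cells (beta-lactamase behind p53 response elements) get compounds after a 5 h settling period; 16 h later at 37 °C, FRET substrate is loaded and fluorescence read after 2 h.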

[2] = qHTS assay for small molecules that induce genotoxicity in human embryonic kidney cells expressing luciferase-tagged ATAD5 (AID 651632); note: nearly all actives have a fitted effect of over 15% in size
How it was run: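 HEK293T cells carrying luciferase-tagged ATAD5 were given compound or DMSO vehicle and incubated 16 hr at 37C, 5% CO2. Luciferase activity was read after 30 min at room temperature with Amplite; a rise signals genotoxic stress.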

[3] = qHTS assay for small molecule agonists of the p53 signaling pathway - cell viability (AID 651633; calls by dose curve;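 note: p53RE-bla HCT reporter cells with a stable beta-lactamase p53 reporter; series mostly up to about 83 µM; nearly all actives have a fitted effect of over 30% in size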)
How it was run: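 p53RE-bla cells were treated with compound for 16 hours at 37 C. Cytotoxicity was then measured as CellTiter-Glo luminescence after 30 min at room temperature.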

[4] = qHTS assay for small molecules that induce genotoxicity in human embryonic kidney cells expressing luciferase-tagged ATAD5 - cell viability (AID 651634; calls by dose curve; note: nearly all actives have a fitted effect of over 25% in size)
How it was run: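 HEK293T cells carrying luciferase-tagged ATAD5, 2,000 cells/well, exposed to compound for 15.5 hr at 37C. Viability read as live-cell protease activity by CellTiter-Fluor fluorescence after 30 min at 37C.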

[5] = qHTS assay for small molecule disruptors of the mitochondrial membrane potential - cell viability (AID 720634; calls by dose curve;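 note: human HepG2 liver cancer cells; series mostly up to about 83 µM; nearly all actives have a fitted effect of over 20% in size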)
How it was run: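 HepG2 cells, 2,000 per well, attached overnight, then treated 1 hr at 37 C, 5% CO2. Viability read as ATP by CellTiter-Glo luminescence after 30 min at room temperature. Read in the same wells as the m-MPI membrane-potential dye assay.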

[6] = qHTS assay for small molecule disruptors of the mitochondrial membrane potential (AID 720635)
How it was run: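 HepG2 cells exposed to compound 1 hr at 37C, then Mito-MPS dye 30 min. Ratio read of aggregate (540/590 nm) versus monomer (490/535 nm) fluorescence.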

[7] = qHTS assay to test for compound auto fluorescence at 590 nm (red) in HepG2 cells (AID 720674)
How it was run: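 HepG2 cells, 2,000 per well in MEM with 10% FBS, attached overnight at 37 C, then got 23 nL compound or DMSO. After 1 hr at 37 C, 5% CO2, red fluorescence was read at 540/590 nm against Rose Bengal sodium as reference.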

[8] = qHTS assay to test for compound auto fluorescence at 535 nm (green) in HepG2 cells (AID 720675)
[9] = qHTS assay to test for compound auto fluorescence at 460 nm (blue) in HEK293 cells (AID 720678)
How it was run: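 Measured: blue fluorescence (Ex 405/Em 460 nm) of compound-treated HEK293 cells, incubated overnight at 37C with 5% CO2 and scaled to triamterene equivalents.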

[10] = qHTS assay to test for compound auto fluorescence at 590 nm (red) in HEK293 cells (AID 720679)
How it was run: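 Using HEK293 cells at 2,000 per well, the screen added 23 nL of each compound after cell attachment and incubated overnight (37C, 5% CO2). The plate reader then captured red-label fluorescence, Ex/Em 540/590nm.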

[11] = qHTS assay to test for compound auto fluorescence at 535 nm (green) in HEK293 cells (AID 720680)
[12] = qHTS assay to test for compound auto fluorescence at 460 nm (blue) in HEK293 cell free culture (AID 720681)
How it was run: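 Compounds were added to cell-free DMEM with 10% FBS and fluorescence read directly. The blue channel used 405 nm excitation and 460 nm emission, with triamterene as the reference fluorophore.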

[13] = qHTS assay to test for compound auto fluorescence at 535 nm (green) in HEK293 cell free culture (AID 720682)
How it was run: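 Using fluorescein as calibrant, autofluorescence was quantified at 485/535 nm in cell-free DMEM containing 10% FBS after pintool addition of compound or vehicle.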

[14] = qHTS assay to test for compound auto fluorescence at 590 nm (red) in HEK293 cell free culture (AID 720683)
How it was run: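 Cell-free wells of DMEM with 10% FBS received compound, and intrinsic fluorescence was read at excitation/emission 540/590 nm. Values expressed as equivalence to Rose Bengal sodium.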

[15] = qHTS assay to test for compound auto fluorescence at 590 nm (red) in HepG2 cell free culture (AID 720684)
How it was run: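 Compounds are added to culture medium (MEM, 10% FBS) lacking cells, then fluorescence is read at excitation 540 nm, emission 590 nm, with Rose Bengal sodium as the equivalency standard.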

[16] = qHTS assay to test for compound auto fluorescence at 460 nm (blue) in HepG2 cell free culture (AID 720685)
How it was run: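 Compound (23 nL) or DMSO pinned into cell-free MEM with 10% FBS; blue fluorescence read at 405/460 nm excitation/emission, expressed as auto-fluorescence equivalency to triamterene.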

[17] = qHTS assay to test for compound auto fluorescence at 535 nm (green) in HepG2 cell free culture (AID 720686)
[18] = qHTS assay to test for compound auto fluorescence at 460 nm (blue) in HepG2 cells (AID 720687)
How it was run: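 HepG2 cells in MEM with 10% FBS, attached overnight at 37 C, were exposed to compound or DMSO for 1 hr at 37 C, 5% CO2. Blue fluorescence was read at 405/460 nm, with triamterene as reference fluorophore.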

[19] = target: Glucocorticoid receptor (Homo sapiens) (UniProt P04150); assay: qHTS assay to identify small molecule agonists of the glucocorticoid receptor (GR) signaling pathway (AID 720691; active = well fitted activation curve with a large enough effect in the signal ratio in the repeat runs, not every such curve was filed as active; the % refers to the signal ratio)
Glucocorticoid receptor (Homo sapiens), sequence (P04150 whole entry, looked up): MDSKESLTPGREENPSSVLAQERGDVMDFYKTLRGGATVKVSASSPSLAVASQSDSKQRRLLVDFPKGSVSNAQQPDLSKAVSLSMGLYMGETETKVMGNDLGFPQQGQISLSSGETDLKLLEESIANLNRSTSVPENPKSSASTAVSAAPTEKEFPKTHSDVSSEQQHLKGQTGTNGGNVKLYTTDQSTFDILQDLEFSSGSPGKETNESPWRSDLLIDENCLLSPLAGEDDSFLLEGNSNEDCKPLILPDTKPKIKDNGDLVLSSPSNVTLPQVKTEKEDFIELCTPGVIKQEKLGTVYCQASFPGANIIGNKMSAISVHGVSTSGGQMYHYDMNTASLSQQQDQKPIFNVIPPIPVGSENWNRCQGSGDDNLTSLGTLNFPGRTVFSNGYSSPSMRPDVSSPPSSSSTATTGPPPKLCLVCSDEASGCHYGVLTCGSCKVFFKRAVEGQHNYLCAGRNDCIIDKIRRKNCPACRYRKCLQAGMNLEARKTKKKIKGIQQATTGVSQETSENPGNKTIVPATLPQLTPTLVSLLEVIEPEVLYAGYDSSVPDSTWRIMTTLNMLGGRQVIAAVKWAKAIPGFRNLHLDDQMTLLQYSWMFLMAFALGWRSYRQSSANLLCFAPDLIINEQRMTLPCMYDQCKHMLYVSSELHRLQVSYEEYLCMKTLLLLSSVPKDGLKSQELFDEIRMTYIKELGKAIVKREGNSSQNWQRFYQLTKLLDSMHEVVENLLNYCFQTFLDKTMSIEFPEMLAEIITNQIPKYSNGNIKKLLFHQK
How it was run: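 GR-bla HeLa cells carrying a GRE-driven beta-lactamase reporter, exposed to compounds for 18 h at 37 C. Reporter activation read as fluorescence after 2 h with LiveBLAzer B/G FRET substrate at room temperature.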

[20] = target: Glucocorticoid receptor (Homo sapiens) (UniProt P04150); assay: qHTS assay to identify small molecule antagonists of the glucocorticoid receptor (GR) signaling pathway (AID 720692; active = well fitted inhibition curve with a large enough effect in the signal ratio in the repeat runs, not every such curve was filed as active; the % refers to the signal ratio)
How it was run: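 GR-bla HeLa cells carrying a GRE-driven beta-lactamase reporter received compound after 4 h plating, then dexamethasone (5 nM final). After 18 h at 37C, the FRET substrate was loaded for 2 h at room temperature and fluorescence read.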

[21] = qHTS assay to identify small molecule antagonists of the glucocorticoid receptor (GR) signaling pathway - cell viability counter screen (AID 720693); note: nearly all actives have a fitted effect of over 55% in size
[22] = qHTS assay for identifying genotoxic compounds that show differential cytotoxicity against isogenic chicken DT40 cell lines with known DNA damage response pathways - wild type cell line (AID 743012); note: nearly all actives have a fitted effect of over 60% in size
How it was run: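 Wild-type DT40 cells (300/well) exposed to compounds for 40 hours at 37 C/5% CO2. Viability read by CellTiter-Glo luminescence after 30 min at room temperature.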

[23] = qHTS assay for identifying genotoxic compounds that show differential cytotoxicity against isogenic chicken DT40 cell lines with known DNA damage response pathways - Rev3 mutant cell line (AID 743014); note: nearly all actives have a fitted effect of over 55% in size
[24] = qHTS assay for identifying genotoxic compounds that show differential cytotoxicity against isogenic chicken DT40 cell lines with known DNA damage response pathways - Rad54/Ku70 mutant cell line (AID 743015); note: nearly all actives have a fitted effect of over 60% in size
[25] = qHTS assay to identify small molecule antagonists of the androgen receptor (AR) signaling pathway - cell viability counter screen (AID 743033; note: nearly all actives have a fitted effect of over 45% in size)

Measured: Potency

NC(=O)CN1CC(O)CC1=O (stereo not given)
inactive: all assays above
